Bioassay records deposited in PubChem BioAssay by Bradner/Qi Labs at DFCI.
The entries come from a sample that favours hits as a whole.
CBX7 inh: CBX7 chromodomain binding inhibitors, primary screen, biochemical, AlphaScreen; normalised signal (fraction of DMSO) (no concentration beside the values); Chromobox protein homolog 7 (Homo sapiens), O95931; 66,000 tested, 1.1% active; AlphaScreen His6-CBX7 / biotin-H3K27me3 peptide binding; stronger effect = lower value; in the data active means normalised signal below about 0.5
Target sequence (O95931 whole entry, looked up): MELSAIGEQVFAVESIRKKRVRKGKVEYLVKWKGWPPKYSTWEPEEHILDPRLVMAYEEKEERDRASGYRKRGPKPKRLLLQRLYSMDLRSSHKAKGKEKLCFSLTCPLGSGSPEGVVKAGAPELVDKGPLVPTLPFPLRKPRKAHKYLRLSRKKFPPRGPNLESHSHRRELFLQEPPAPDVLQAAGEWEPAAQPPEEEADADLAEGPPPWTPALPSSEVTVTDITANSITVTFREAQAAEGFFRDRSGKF
A number is an active result; i = inactive; ! = a repeat was not active.

SMILES	CBX7 inh
Cc1noc(/C=C/c2cccs2)c1S(=O)(=O)N1CCCC(C(=O)Nc2ccncc2)C1 (configuration not stated)	i
CCOC(=O)c1[nH]cnc1C(=O)Nc1ccc(Br)cc1	i
COc1ccc(-n2cnc3cc(NCc4nc5ccccc5n4C)ccc32)cc1	0.41
CCN(CC)CCCNC(=O)C1CCCN(c2nn3c(=O)cc(C)nc3s2)C1 (configuration not stated)	i
CCOc1ccc(CCNS(=O)(=O)c2ccc3c(c2)CCN3C(=O)CC)cc1OCC	i
Cc1ccc(CCN2C(=O)CCC2(C)C(=O)NC2CCCC(C)C2C)cc1 (configuration not stated)	i
COc1ccccc1Nc1nc(-c2c(C)nc3sccn23)cs1	0.32
COc1cc2c(C(=O)N3CCN(Cc4ccccc4)CC3)c(C)n(-c3ccccc3)c2cc1Br	i
C#CC(C)(C)NS(=O)(=O)c1cc(-c2nnc(Nc3ccccc3C)c3ccccc23)ccc1C	i
CCOc1ccccc1CN1C(=O)c2ccccc2C1C(=O)NC1CCCCCCC1 (configuration not stated)	i
Cc1ccc(NC(=O)c2ccc3c(c2)N(Cc2ccc(F)cc2)C(=O)CS3)c(C)c1	i
CCCc1sc(Nc2ccccc2Cl)nc1-c1ccc(Cl)c(Cl)c1	i
Cc1sc2nc(Cc3ccccc3)nc(Nc3cccc(C(F)(F)F)c3)c2c1C	i
O=C(O)c1ccc(Nc2nc(-c3ccccc3)c(Oc3ccc(Cl)cc3)s2)cc1	i
CN(Cc1ccccc1)S(=O)(=O)c1ccc(C(=O)Nc2nnc(C3CC3)o2)cc1	i
COc1cccc(C(=O)Nc2c(C(=O)Nc3ccc(F)cc3)oc3ccccc23)c1	i
O=S(=O)(c1ccccc1)c1nc(-c2ccccc2F)oc1N1CCCCCC1	i
Cc1ccc(S(=O)(=O)NCC(NC(c2ccccc2)c2ccccc2)c2ccccc2)cc1 (configuration not stated)	i
O=C(O)Cc1sc(Nc2ccc(F)cc2)nc1-c1ccccc1	i
COc1ccc(-c2cc3nc(C)c(Cc4ccccc4)c(=O)n3[nH]2)cc1	i
Brc1ccc(-c2cnc3ccccc3n2)cc1	i
CCOC(=O)CNC(=O)c1sc2ncn(Cc3ccccc3F)c(=O)c2c1C	i
Cc1c(NC(=O)c2ccccc2F)cccc1-c1nc2cc(Cl)ccc2o1	i
CCC1Oc2ccc(C)cc2N(CC(=O)NCCCN2CC(C)CC(C)C2)C1=O (configuration not stated)	i
Cc1ccc(C)c(N(C)C(=O)Cc2c(C(=O)O)[nH]c3ccccc23)c1	i
SMILES	CBX7 inh
Cc1ccc(C)c(-c2csc(Nc3ccc(Cl)cc3)n2)c1	i
COc1ccccc1Nc1cc(C)nc2c(OC)cccc12	i
Cc1nc2cc(-c3ccccc3)nn2c(C)c1CCC(=O)N1CCC(Cc2ccccc2)CC1	i
Cc1ccc(C)c(CSc2nnc(Cc3cc(=O)[nH]c(=O)[nH]3)n2-c2ccccc2)c1	i
COc1ccc(-n2c3c(cc(C(=O)Nc4ccc(OC)cc4OC)c2=O)C(=O)CC(C)(C)C3)cc1	i
Cc1ccc(-c2nc3ccccn3c2Nc2ccc3c(c2)OCO3)cc1	0.35
COC(=O)c1ccc(/C=C/c2ccc3cccc(OCc4ccccc4Cl)c3n2)cc1	i
Cc1noc(/C=C/c2cccs2)c1S(=O)(=O)N1CCCC(C(=O)NC2CCCCC2)C1 (configuration not stated)	i
CC(=O)Nc1ccc(Nc2nc(-c3ccccn3)cs2)cc1	0.061
NC(=O)C1(N2CCCCC2)CCN(C(=O)c2cc3ccccn3n2)CC1	i
CCCCCn1c(=O)[nH]c2cc(C(=O)NCc3ccccn3)ccc2c1=O	0.11
Cc1ccccc1OCc1nc(C#N)c(NCCCn2ccnc2)o1	i
COc1ccc(N2CCC(CNS(=O)(=O)c3cccc(Cl)c3)C2)cc1 (configuration not stated)	0.47
COc1ccc(C)cc1S(=O)(=O)NCCc1c(C)[nH]c2ccc(C)cc12	0.4
COc1cc(Nc2nc(-c3ccccc3)cs2)c(OC)cc1Cl	i
CCOc1ccc(S(=O)(=O)NCCc2c(C)[nH]c3ccc(C)cc23)cc1	i
CC1CC(C)CN(S(=O)(=O)c2ccc(C(=O)Nc3nnc(C4CC4)o3)cc2)C1 (configuration not stated)	0.065
Cc1cccc(CCNC(=O)CC2Sc3ccccc3NC2=O)c1 (configuration not stated)	i
O=C(CNC1CCCCC1)Nc1c2c(nc3c1CCC3)CCCC2	0.34
COc1ccc(-n2cnc3cc(Nc4nnc(C)c5ccccc45)ccc32)cc1	i
O=S(=O)(Nc1ccc(Cl)cc1F)c1cnc[nH]1	i
Cc1ccc2c(c1)N(C(C)C(=O)NCc1ccccn1)C(=O)CO2 (configuration not stated)	0.25
CCOC(=O)c1c(NC(=O)COc2ccccc2C)sc2c1CCC(CC)C2 (configuration not stated)	i
COc1ccc(Br)cc1CNC(=O)Cc1cn(C)c2ccccc12	i
CCOC(=O)c1c(-c2ccccc2)csc1NC(=O)c1onc(C)c1Cl	i
SMILES	CBX7 inh
CCOc1ccc(NCc2nc3ccccc3n2CCOc2ccccc2)cc1	0.18
Oc1cccc(Nc2nnc(-c3ccc(Cl)cc3)c3ccccc23)c1	i
CCOc1ccc(-n2c(C)nc3cc(C(=O)O)ccc32)cc1	i
COc1ccccc1C(=O)Nc1nc2ccccc2n1CCOc1ccccc1	i
Cc1sc2nc(Cc3ccccc3)nc(Nc3ccccc3F)c2c1C	i
CCC1Oc2ccc(C)cc2N(CC(=O)NCCN2CCc3ccccc3C2)C1=O (configuration not stated)	i
Cc1ccc(S(=O)(=O)Nc2ccccc2CNc2ccccn2)cc1	i
Cc1ccc2c(c1)N(CCCC(=O)NCc1ccccn1)C(=O)CO2	i
O=C(O)c1c[nH]c2ccc(S(=O)(=O)NCc3ccc4c(c3)OCO4)cc2c1=O	0.48
Cc1ccccc1CN1C(=O)C(O)(CC(=O)c2ccccc2)c2ccccc21 (configuration not stated)	i
CC(=O)Nc1ccc(Oc2cc([N+](=O)[O-])cc3c2C(=O)Nc2ccccc2O3)cc1	i
O=C(Nc1ccc(Br)cc1)c1ccccc1C(=O)c1ncc[nH]1	i
Clc1ccc(-c2nc3ccccn3c2Nc2ccc3c(c2)OCCO3)cc1	i
Cc1cc(C)cc(OC(C)C(=O)Nc2c(C(=O)c3ccc(Br)cc3)oc3ccccc23)c1 (configuration not stated)	i
Cc1cc(C)cc(NS(=O)(=O)c2ccc3[nH]cc(C(=O)NCCCOC(C)C)c(=O)c3c2)c1	i
CCCCC(=O)Nc1nc2c(s1)CCc1ccccc1-2	i
Cc1ccc(S(=O)(=O)c2nc(-c3ccccc3C)oc2N2CCCCCC2)cc1	i
O=C(CCN1C(=O)COc2ccccc21)NCc1ccccc1Cl	i
Cc1ccccc1N1CCN(c2nc(-c3ccc(Cl)cc3)c3ccccc3n2)CC1	i
O=C(Nc1ccc2oc(-c3ccccc3Cl)nc2c1)c1cncc(Br)c1	i
CC(C)c1ccc(C2c3c(-c4ccccc4)n[nH]c3C(=O)N2c2ccccc2)cc1 (configuration not stated)	i
CCOc1ccc(Nc2nnc(C(C)(C)C)c(=O)[nH]2)cc1	i
O=S(=O)(Nc1cccc2cccnc12)c1ccccc1O	0
Cc1ccc(-c2cc(-c3ccc(F)cc3)n3ncnc3n2)cc1	i
Fc1ccc(C(c2ccc(F)cc2)N2CCN(CCCc3c[nH]c4ccccc34)CC2)cc1	0.487
SMILES	CBX7 inh
O=C(CN1C(=O)COc2ccc(S(=O)(=O)N3CCCCCC3)cc21)N1CCCCC1	i
CCN1C(=O)c2ccccc2S(=O)c2ccc(C(=O)NCCN3CCCCCC3)cc21 (configuration not stated)	i
CCOc1ccccc1C(=O)Nc1nc2ccccc2s1	i
CCOC(=O)c1ccc(Nc2nnc(C(C)(C)C)c(=O)[nH]2)cc1	0.496
O=C(NCCCn1ccnc1)c1cc(-c2ccc(Cl)c(Cl)c2)on1	i
O=C(O)C1CCN(C2CC(=O)N(c3ccc(F)cc3)C2=O)CC1 (configuration not stated)	i
COc1ccc(-c2nc3cnccn3c2Nc2ccc(OC)c(OC)c2)cc1	i
